Data published in PubChem BioAssay (NCI).
This is part of a sample that, as a whole, favours compounds with a hit. Of some 83,000 tested, about 20% had one in any assay.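 Method: cells in 96-well plates; compound added at one concentration; 48 h incubation; percent growth measured; values under 10 scored active.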 Calls of active or inactive are those of the source.

How the values were obtained:
Experiment in all cases: NCI-60 one-dose screen, 48 h (100 = growth as untreated, 0 = no growth, -100 = all killed)
Conditions in all cases: 10 µM unless noted
SK-MEL-2 melanoma = system: SK-MEL-2 melanoma
EKVX NSCLC = system: EKVX NSCLC
SN12C renal = system: SN12C renal
UO-31 renal = system: UO-31 renal
TK-10 renal = system: TK-10 renal
ACHN renal = system: ACHN renal
CAKI-1 renal = system: CAKI-1 renal
A498 renal = system: A498 renal
CCRF-CEM leukemia = system: CCRF-CEM leukemia
MOLT-4 leukemia = system: MOLT-4 leukemia
SR leukemia = system: SR leukemia
RPMI-8226 leukemia = system: RPMI-8226 leukemia
OVCAR-8 ovarian = system: OVCAR-8 ovarian
OVCAR-5 ovarian = system: OVCAR-5 ovarian
OVCAR-4 ovarian = system: OVCAR-4 ovarian
SK-OV-3 ovarian = system: SK-OV-3 ovarian
IGROV1 ovarian = system: IGROV1 ovarian
OVCAR-3 ovarian = system: OVCAR-3 ovarian
HS 578T breast = system: HS 578T breast
NCI/ADR-RES ovarian = system: NCI/ADR-RES ovarian

Measured: growth

CCOC(=O)c1nnn(-c2ccccc2)c1C1=CN(C)CCC1
inactive: SK-MEL-2 melanoma 103% | EKVX NSCLC 99% | SN12C renal 106% | UO-31 renal 82% | TK-10 renal 96.6% | ACHN renal 100% | CAKI-1 renal 97.8% | A498 renal 101% | CCRF-CEM leukemia 109% | MOLT-4 leukemia 97.3% | SR leukemia 88.8% | RPMI-8226 leukemia 113% | OVCAR-8 ovarian 102% | OVCAR-5 ovarian 99.9% | OVCAR-4 ovarian 99.9% | SK-OV-3 ovarian 97.2% | IGROV1 ovarian 104% | OVCAR-3 ovarian 100% | HS 578T breast 91.9% | NCI/ADR-RES ovarian 102%

Cc1nc(Nc2ccc(NC(=S)Nc3ccccc3)cc2)nc2nc(Nc3ccc(S(=O)(=O)O)cc3)[nH]c(=O)c12
inactive: SK-MEL-2 melanoma 104% | EKVX NSCLC 111% | SN12C renal 109% | UO-31 renal 78.9% | TK-10 renal 125% | ACHN renal 128% | CAKI-1 renal 82.5% | A498 renal 158% | CCRF-CEM leukemia 84.5% | MOLT-4 leukemia 89.7% | SR leukemia 47.5% | RPMI-8226 leukemia 79.2% | OVCAR-8 ovarian 49.8% | OVCAR-5 ovarian 103% | OVCAR-4 ovarian 113% | SK-OV-3 ovarian 98.3% | IGROV1 ovarian 72% | OVCAR-3 ovarian 139% | HS 578T breast 111% | NCI/ADR-RES ovarian 106%

N#Cc1c(N)n2c(nc1=Nc1ccc(Cl)cc1)sc1cc(Cl)ccc12
inactive: SK-MEL-2 melanoma 69.8% | EKVX NSCLC 62.3% | SN12C renal 88.4% | UO-31 renal 61.3% | TK-10 renal 108% | ACHN renal 91.3% | CAKI-1 renal 75.5% | A498 renal 91.1% | CCRF-CEM leukemia 92% | MOLT-4 leukemia 27.8% | SR leukemia 22.6% | RPMI-8226 leukemia 87.2% | OVCAR-8 ovarian 64.9% | OVCAR-5 ovarian 105% | OVCAR-4 ovarian 63.1% | SK-OV-3 ovarian 77.2% | IGROV1 ovarian 95.9% | OVCAR-3 ovarian 98.1% | HS 578T breast 33.3% | NCI/ADR-RES ovarian 73.1%

Clc1ccc(/C=N\N=c2\scc(-c3ccc(Cl)cc3)n2/N=C/c2ccc(Cl)cc2)cc1
inactive: SK-MEL-2 melanoma 91.4% | EKVX NSCLC 109% | SN12C renal 102% | UO-31 renal 95.7% | TK-10 renal 92.5% | ACHN renal 106% | CAKI-1 renal 107% | A498 renal 92.1% | CCRF-CEM leukemia 97% | MOLT-4 leukemia 91.7% | SR leukemia 93% | RPMI-8226 leukemia 106% | OVCAR-8 ovarian 99.5% | OVCAR-5 ovarian 105% | OVCAR-4 ovarian 114% | SK-OV-3 ovarian 102% | IGROV1 ovarian 103% | OVCAR-3 ovarian 114% | HS 578T breast 96.5% | NCI/ADR-RES ovarian 109%

CN=C1C=CC(=C(c2ccc(N(C)C)cc2)c2ccc(N(C)C)cc2)C=C1
inactive: OVCAR-5 ovarian 17.4% | HS 578T breast 32.6% | NCI/ADR-RES ovarian 10.9%
active: SK-MEL-2 melanoma -52.4% | EKVX NSCLC 3.72% | SN12C renal -32.1% | UO-31 renal -14.2% | TK-10 renal -53% | ACHN renal -53.4% | CAKI-1 renal 9.65% | A498 renal -27.4% | CCRF-CEM leukemia 3.67% | MOLT-4 leukemia 3.36% | SR leukemia -10.9% | RPMI-8226 leukemia 0.425% | OVCAR-8 ovarian -38.5% | OVCAR-4 ovarian 7.52% | SK-OV-3 ovarian -15.6% | IGROV1 ovarian -12.7% | OVCAR-3 ovarian -42.2%

C[C@@H]1CC[C@@H]2[C@@H]1[C@H](OC(=O)/C=C/c1ccccc1)[C@]1(C3CCCCC3)C[C@@H](NC(=O)CO)[C@@]2(C)O1
inactive: SK-MEL-2 melanoma 95.9% | EKVX NSCLC 98.4% | SN12C renal 59.2% | UO-31 renal 72.1% | TK-10 renal 92.3% | ACHN renal 50.2% | CAKI-1 renal 91.7% | A498 renal 44.9% | CCRF-CEM leukemia 99.2% | MOLT-4 leukemia 88.9% | SR leukemia 93.9% | RPMI-8226 leukemia 100% | OVCAR-8 ovarian 98.6% | OVCAR-5 ovarian 94.6% | OVCAR-4 ovarian 102% | SK-OV-3 ovarian 112% | IGROV1 ovarian 101% | OVCAR-3 ovarian 98.6% | NCI/ADR-RES ovarian 95.4%
active: HS 578T breast 8.45%

CCCCCCCC/C=C\CCCCCCCC(=O)Oc1cccc2cccnc12
inactive: SK-MEL-2 melanoma 140% | EKVX NSCLC 95.1% | SN12C renal 88.9% | UO-31 renal 88.3% | TK-10 renal 120% | ACHN renal 103% | A498 renal 121% | CCRF-CEM leukemia 96.3% | MOLT-4 leukemia 80.3% | SR leukemia 45.9% | RPMI-8226 leukemia 297% | OVCAR-8 ovarian 89.7% | OVCAR-5 ovarian 104% | OVCAR-4 ovarian 128% | SK-OV-3 ovarian 112% | IGROV1 ovarian 85.4% | HS 578T breast 138% | NCI/ADR-RES ovarian 99.1%
active: CAKI-1 renal -0.06% | OVCAR-3 ovarian -2.34%

CSc1nc2sc3cc(Cl)ccc3n2c(=N)c1C#N
inactive: SK-MEL-2 melanoma 87.3% | EKVX NSCLC 81.9% | SN12C renal 89.5% | UO-31 renal 75.2% | TK-10 renal 83.8% | ACHN renal 78.9% | CAKI-1 renal 69.9% | A498 renal 98% | CCRF-CEM leukemia 88.6% | MOLT-4 leukemia 15.7% | SR leukemia 56.8% | RPMI-8226 leukemia 83.5% | OVCAR-8 ovarian 56.9% | OVCAR-5 ovarian 107% | OVCAR-4 ovarian 45.4% | IGROV1 ovarian 96.7% | OVCAR-3 ovarian 101% | HS 578T breast 24.8% | NCI/ADR-RES ovarian 58.4%

CC(=O)C(C(C)=O)c1nc2sc3cc(Cl)ccc3n2c(=N)c1C#N
inactive: SK-MEL-2 melanoma 86.8% | EKVX NSCLC 70.7% | SN12C renal 90% | UO-31 renal 58.4% | TK-10 renal 117% | ACHN renal 84% | CAKI-1 renal 85.7% | A498 renal 84.5% | CCRF-CEM leukemia 91.9% | MOLT-4 leukemia 67% | SR leukemia 33.6% | RPMI-8226 leukemia 60.8% | OVCAR-8 ovarian 90.5% | OVCAR-5 ovarian 94.8% | OVCAR-4 ovarian 71.9% | SK-OV-3 ovarian 93.8% | IGROV1 ovarian 70.4% | OVCAR-3 ovarian 86.1% | HS 578T breast 48.5% | NCI/ADR-RES ovarian 88.3%

COc1cc2oc3cc(C)oc(=O)c3c2cc1OC
inactive: SK-MEL-2 melanoma 97.2% | EKVX NSCLC 102% | SN12C renal 92.8% | UO-31 renal 82.7% | TK-10 renal 96.7% | ACHN renal 94% | CAKI-1 renal 86.4% | A498 renal 86.3% | CCRF-CEM leukemia 112% | MOLT-4 leukemia 95% | SR leukemia 106% | RPMI-8226 leukemia 87.2% | OVCAR-8 ovarian 97.3% | OVCAR-5 ovarian 83.1% | OVCAR-4 ovarian 93.6% | IGROV1 ovarian 98.9% | OVCAR-3 ovarian 110% | HS 578T breast 106% | NCI/ADR-RES ovarian 89.1%

COc1cccc(-c2cnco2)c1OCc1c(C)c(COc2c(OC)cccc2-c2cnco2)c(C)c(COc2c(OC)cccc2-c2cnco2)c1C
active: A498 renal -13.6% | OVCAR-4 ovarian 7.51%
inactive: SK-MEL-2 melanoma 60.9% | EKVX NSCLC 52.8% | SN12C renal 51.4% | UO-31 renal 30.8% | TK-10 renal 28.1% | ACHN renal 29.6% | CAKI-1 renal 88.7% | CCRF-CEM leukemia 94.5% | MOLT-4 leukemia 91.2% | SR leukemia 64.2% | RPMI-8226 leukemia 47.4% | OVCAR-8 ovarian 56.7% | OVCAR-5 ovarian 74.9% | IGROV1 ovarian 80.2% | OVCAR-3 ovarian 63.1% | HS 578T breast 30.8% | NCI/ADR-RES ovarian 81.2%

Cc1cc(C(c2ccccc2)c2ccccc2)ccc1NS(=O)(=O)c1ccccc1
inactive: SK-MEL-2 melanoma 104% | EKVX NSCLC 83.5% | SN12C renal 95.3% | UO-31 renal 82.3% | TK-10 renal 123% | ACHN renal 106% | CAKI-1 renal 89.3% | A498 renal 102% | CCRF-CEM leukemia 82.4% | MOLT-4 leukemia 59.7% | SR leukemia 74.7% | RPMI-8226 leukemia 71% | OVCAR-8 ovarian 101% | OVCAR-5 ovarian 114% | OVCAR-4 ovarian 98.5% | SK-OV-3 ovarian 109% | IGROV1 ovarian 123% | OVCAR-3 ovarian 108% | HS 578T breast 89.8% | NCI/ADR-RES ovarian 82.8%

Cc1c(C(=O)O)nnn1-c1nccs1
inactive: SK-MEL-2 melanoma 94.1% | EKVX NSCLC 92.9% | SN12C renal 101% | UO-31 renal 91% | TK-10 renal 101% | ACHN renal 99.9% | CAKI-1 renal 94.3% | A498 renal 86.4% | CCRF-CEM leukemia 93.3% | MOLT-4 leukemia 103% | SR leukemia 101% | RPMI-8226 leukemia 93% | OVCAR-8 ovarian 91.6% | OVCAR-5 ovarian 104% | OVCAR-4 ovarian 96.7% | SK-OV-3 ovarian 90.8% | IGROV1 ovarian 104% | OVCAR-3 ovarian 106% | HS 578T breast 86.9% | NCI/ADR-RES ovarian 103%

CC1(C)CC(=O)c2c(ccc(C(=O)C[C@H](N)CO)c2N)O1
inactive: SK-MEL-2 melanoma 36.8% | EKVX NSCLC 80% | SN12C renal 32.6% | UO-31 renal 43.4% | TK-10 renal 79.4% | ACHN renal 46.2% | CAKI-1 renal 20.3% | CCRF-CEM leukemia 17.7% | MOLT-4 leukemia 38.5% | SR leukemia 16.7% | RPMI-8226 leukemia 13% | OVCAR-8 ovarian 32.4% | OVCAR-5 ovarian 64.2% | OVCAR-4 ovarian 69.8% | IGROV1 ovarian 34.7% | HS 578T breast 82.4% | NCI/ADR-RES ovarian 70.5%
active: A498 renal -16.8% | OVCAR-3 ovarian 7.02%

CCOC(=O)C(O)C(O)(c1ccccc1)c1ccccc1 (stereo unspecified)
inactive: SK-MEL-2 melanoma 102% | EKVX NSCLC 100% | SN12C renal 99% | UO-31 renal 91.2% | TK-10 renal 100% | ACHN renal 97.4% | CAKI-1 renal 97% | A498 renal 98.3% | CCRF-CEM leukemia 99.1% | MOLT-4 leukemia 95.1% | SR leukemia 95% | RPMI-8226 leukemia 106% | OVCAR-8 ovarian 108% | OVCAR-5 ovarian 90.4% | OVCAR-4 ovarian 111% | SK-OV-3 ovarian 97% | IGROV1 ovarian 100% | OVCAR-3 ovarian 108% | HS 578T breast 108% | NCI/ADR-RES ovarian 102%
